Assay results taken from PubChem BioAssay (EPA / NIEHS).
Calls of active or inactive are those of the source. The calls were made as follows: active = hit-call score of the fitted dose curve at least 0.9, where 1 is the maximum; inactive = score below 0.9.

Key:
[1] = read-out: Transforming growth factor beta 1 (TGFb1), TGFB1 (gene 7040); assay: BSK_KF3CT_TGFb1: BioMAP Diversity Plus: KF3CT Assay for Transforming growth factor beta 1 (TGFb1) Biomarker Activity (AID 2283072); conditions: primary human keratinocytes with fibroblasts; actives raise or lower the signal
How it was run: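 Primary human skin cells (keratinocytes, foreskin fibroblasts) were co-cultured, exposed to test chemical and sampled at 24 h. TGF-b1 levels were measured by ELISA and fitted bidirectionally relative to DMSO.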

[2] = read-out: C-C motif chemokine 2 (Homo sapiens) (UniProt P13500); assay: BSK_KF3CT_MCP1: BioMAP Diversity Plus: KF3CT Assay for Monocyte Chemoattractant Protein 1 (MCP1/CCL2) Biomarker Activity (AID 2283073); conditions: primary human keratinocytes with fibroblasts; actives raise or lower the signal
How it was run: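 Human keratinocyte–foreskin fibroblast co-culture; MCP-1 measured by ELISA 24 h after dosing. Bidirectional fit vs DMSO; cytotoxicity tracked by SRB total protein in parallel cultures.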

[3] = read-out: Matrix Metallopeptidase 9 (MMP9), MMP9 (gene 4318); assay: BSK_KF3CT_MMP9: BioMAP Diversity Plus: KF3CT Assay for Matrix Metallopeptidase 9 (MMP9) Biomarker Activity (AID 2283074); conditions: primary human keratinocytes with fibroblasts; actives raise or lower the signal;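 as to AC50: MMP9 protein level quantified by ELISA in the co-culture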
How it was run: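 Human keratinocyte/foreskin fibroblast co-culture; compound added; 24 h; MMP-9 by ELISA; bidirectional fit vs DMSO baseline.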

[4] = read-out: urokinase plasminogen activator (uPA), PLAU (gene 5328); assay: BSK_KF3CT_uPA: BioMAP Diversity Plus: KF3CT Assay for urokinase plasminogen activator (uPA) Biomarker Activity (AID 2283075); conditions: primary human keratinocytes with fibroblasts; actives raise or lower the signal
How it was run: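 ELISA readout of uPA, analyzed for signal gain or loss relative to DMSO, from a human primary keratinocyte–foreskin fibroblast co-culture measured 24 h after chemical treatment.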

CD40, CD40 (gene 958) [5] = assay: BSK_LPS_CD40: BioMAP Diversity Plus: LPS Assay for CD40 Biomarker Activity (AID 2283076); conditions: primary human HUVEC with PBMC; actives raise or lower the signal
How it was run: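 HUVEC plus PBMC co-culture stimulated with LPS; CD40 quantified by ELISA 24 h after compound dosing. Fitting was bidirectional relative to DMSO. SRB staining of parallel cultures flagged overt cytotoxicity.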

[6] = read-out: E-selectin (Homo sapiens) (UniProt P16581); assay: BSK_LPS_Eselectin: BioMAP Diversity Plus: LPS Assay for Eselectin Biomarker Activity (AID 2283077); conditions: primary human HUVEC with PBMC; actives raise or lower the signal
How it was run: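 Human umbilical vein endothelial cells co-cultured with PBMC under LPS stimulation; cell-surface E-selectin measured by ELISA 24 h after dosing. Change in either direction versus DMSO, with SRB total-protein staining in parallel cultures for cytotoxicity.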

[7] = read-out: Interleukin-8 (IL8), CXCL8 (gene 3576); assay: BSK_LPS_IL8: BioMAP Diversity Plus: LPS Assay for Interleukin-8 (IL8) Biomarker Activity (AID 2283078); conditions: primary human HUVEC with PBMC; actives raise or lower the signal
How it was run: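 Human umbilical vein endothelial cells co-cultured with PBMC, LPS-stimulated, exposed to compound for 24 h. IL-8 quantified by ELISA; fitted in both directions against DMSO, with SRB total-protein staining of parallel cultures for cytotoxicity.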

[8] = BSK_LPS_SRB: Viability Assessment in the BioMAP Diversity Plus: LPS Assay (AID 2283079); conditions: primary human HUVEC with PBMC;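 also: total protein by sulforhodamine B absorbance as a cytotoxicity measure; measured one day after compound addition; fitted in both directions against DMSO so loss or gain of signal counts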
How it was run: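 Co-culture of human umbilical vein endothelial cells and PBMC, read 24 h after dosing. Total protein by 0.1% SRB staining after 10% TCA fixation, absorbance at 560 nm; bidirectional fit against DMSO.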

[9] = read-out: Interleukin-1 alpha (IL1a), IL1A (gene 3552); assay: BSK_LPS_IL1a: BioMAP Diversity Plus: LPS Assay for Interleukin-1 alpha (IL1a) Biomarker Activity (AID 2283080); conditions: primary human HUVEC with PBMC; actives raise or lower the signal
How it was run: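 Human umbilical vein endothelial cells co-cultured with PBMC and stimulated with LPS; IL-1a measured by ELISA 24 h after dosing. Bidirectional fitting against DMSO; cytotoxicity checked by SRB staining in parallel cultures.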

[10] = read-out: Monocyte Chemoattractant Protein-1 (MCP1), CCL2 (gene 6347); assay: BSK_LPS_MCP1: BioMAP Diversity Plus: LPS Assay for Monocyte Chemoattractant Protein-1 (MCP1) Biomarker Activity (AID 2283081); conditions: primary human HUVEC with PBMC; actives raise or lower the signal;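 as to AC50: secreted MCP-1 protein quantified by ELISA in culture supernatant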
How it was run: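 Human umbilical vein endothelial cells co-cultured with PBMC, LPS-stimulated; secreted MCP-1 measured by ELISA 24 h after compound addition. Bidirectional curve fitting against DMSO baseline; SRB total-protein staining in parallel cultures for cytotoxicity.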

[11] = BSK_LPS_PGE2: BioMAP Diversity Plus: LPS Assay for Prostaglandin E2 (PGE2) Biomarker Activity (AID 2283082); conditions: primary human HUVEC with PBMC; actives raise or lower the signal;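 as to AC50: secreted prostaglandin E2 measured by ELISA in LPS-stimulated co-culture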
How it was run: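 LPS-activated HUVEC/PBMC co-culture; cmpd dosed, 24 h; PGE2 by ELISA; bidirectional fit vs DMSO; SRB (0.1%, TCA-fixed, 560 nm) in parallel plates for overt cytotox.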

[12] = read-out: Macrophage colony-stimulating factor (MCSF), CSF1 (gene 1435); assay: BSK_LPS_MCSF: BioMAP Diversity Plus: LPS Assay for Macrophage colony-stimulating factor (MCSF) Biomarker Activity (AID 2283083); conditions: primary human HUVEC with PBMC; actives raise or lower the signal
How it was run: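 HUVEC–PBMC co-culture, M-CSF measured by ELISA 24 h after chemical dosing. Fitted in both directions relative to DMSO as negative control; overt cytotoxicity assessed by SRB total-protein staining in parallel cultures.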

[13] = read-out: Tissue Factor, F3 (gene 2152); assay: BSK_LPS_TissueFactor: BioMAP Diversity Plus: LPS Assay for Tissue Factor Biomarker Activity (AID 2283084); conditions: primary human HUVEC with PBMC; actives raise or lower the signal
How it was run: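 Human umbilical vein endothelial cells co-cultured with PBMC were dosed with compound. Cell-surface CD142 was measured by ELISA 24 h later. Activity was fitted bidirectionally against DMSO, with SRB total-protein staining in parallel cultures for cytotoxicity.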

[14] = read-out: Tumor necrosis factor (Homo sapiens) (UniProt P01375); assay: BSK_LPS_TNFa: BioMAP Diversity Plus: LPS Assay for Tumour Necrosis Factor alpha (TNFa) Biomarker Activity (AID 2283085); conditions: primary human HUVEC with PBMC; actives raise or lower the signal
How it was run: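 Read-out is ELISA of TNFa in primary human endothelial cell–PBMC co-cultures at 24 h after compound. Activity in either direction was fitted against DMSO.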

[15] = read-out: Vascular cell adhesion molecule 1 (VCAM1), VCAM1 (gene 7412); assay: BSK_LPS_VCAM1: BioMAP Diversity Plus: LPS Assay for Vascular cell adhesion molecule 1 (VCAM1) Biomarker Activity (AID 2283086); conditions: primary human HUVEC with PBMC; actives raise or lower the signal
How it was run: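 HUVEC + PBMC co-culture, LPS system; compound 24 h; VCAM-1 by ELISA; bidirectional fit vs DMSO control; parallel SRB (0.1%, TCA-fixed, 560 nm) for cytotoxicity.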

CD38, CD38 (gene 952) = assay: BSK_SAg_CD38: BioMAP Diversity Plus: SAg Assay for CD38 Biomarker Activity (AID 2283087); conditions: primary human HUVEC with PBMC; actives raise or lower the signal
How it was run: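 Human HUVEC plus PBMC co-culture stimulated with superantigen; CD38 measured by ELISA 24 h after chemical dosing. Fluorescence read-out, bidirectional fit against DMSO; cytotoxicity tracked in parallel by SRB and Alamar Blue.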

CD40, CD40 (gene 958) [16] = assay: BSK_SAg_CD40: BioMAP Diversity Plus: SAg Assay for CD40 Biomarker Activity (AID 2283088); conditions: primary human HUVEC with PBMC; actives raise or lower the signal
How it was run: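 HUVEC plus PBMC co-culture, superantigen-activated, with CD40 read by ELISA 24 h after dosing. Curves fitted in both directions against DMSO. Overt cytotoxicity checked by parallel SRB total-protein staining.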

CD69, CD69 (gene 969) = assay: BSK_SAg_CD69: BioMAP Diversity Plus: SAg Assay for CD69 Biomarker Activity (AID 2283089); conditions: primary human HUVEC with PBMC; actives raise or lower the signal;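 as to AC50: cell surface CD69 protein quantified by ELISA with fluorescence detection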
How it was run: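 HUVEC co-cultured with PBMC were dosed with chemical, and CD69 was measured by ELISA with fluorescence read-out 24 h later. Bidirectional curve fitting used DMSO as negative control and activity baseline.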

[17] = read-out: Monocyte Chemoattractant Protein-1 (MCP1), CCL2 (gene 6347); assay: BSK_SAg_MCP1: BioMAP Diversity Plus: SAg Assay for Monocyte Chemoattractant Protein-1 (MCP1) Biomarker Activity (AID 2283090); conditions: primary human HUVEC with PBMC; actives raise or lower the signal
How it was run: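 MCP-1 levels in the endothelial–PBMC SAg co-culture were quantified by ELISA at 24 h post-dosing; both increases and decreases versus DMSO scored. Cytotoxicity monitored by SRB total protein in parallel cultures.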

[18] = read-out: E-selectin (Homo sapiens) (UniProt P16581); assay: BSK_SAg_Eselectin: BioMAP Diversity Plus: SAg Assay for Eselectin Biomarker Activity (AID 2283091); conditions: primary human HUVEC with PBMC; actives raise or lower the signal
How it was run: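 Human umbilical vein endothelial cells co-cultured with peripheral blood mononuclear cells, SAg system. E-selectin is measured by ELISA 24 h after dosing and fitted bidirectionally against DMSO. Cytotoxicity is checked by SRB staining of parallel cultures.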

Measured: AC50

Sequence of Tumor necrosis factor (Homo sapiens) (P01375 whole entry, looked up): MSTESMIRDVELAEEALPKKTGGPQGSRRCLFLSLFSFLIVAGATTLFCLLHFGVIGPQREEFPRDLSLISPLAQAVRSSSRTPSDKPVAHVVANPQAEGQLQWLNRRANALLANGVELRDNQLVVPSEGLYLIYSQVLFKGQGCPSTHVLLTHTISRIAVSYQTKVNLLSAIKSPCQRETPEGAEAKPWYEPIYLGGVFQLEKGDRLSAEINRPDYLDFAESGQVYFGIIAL
Sequence of E-selectin (Homo sapiens) (P16581 whole entry, looked up): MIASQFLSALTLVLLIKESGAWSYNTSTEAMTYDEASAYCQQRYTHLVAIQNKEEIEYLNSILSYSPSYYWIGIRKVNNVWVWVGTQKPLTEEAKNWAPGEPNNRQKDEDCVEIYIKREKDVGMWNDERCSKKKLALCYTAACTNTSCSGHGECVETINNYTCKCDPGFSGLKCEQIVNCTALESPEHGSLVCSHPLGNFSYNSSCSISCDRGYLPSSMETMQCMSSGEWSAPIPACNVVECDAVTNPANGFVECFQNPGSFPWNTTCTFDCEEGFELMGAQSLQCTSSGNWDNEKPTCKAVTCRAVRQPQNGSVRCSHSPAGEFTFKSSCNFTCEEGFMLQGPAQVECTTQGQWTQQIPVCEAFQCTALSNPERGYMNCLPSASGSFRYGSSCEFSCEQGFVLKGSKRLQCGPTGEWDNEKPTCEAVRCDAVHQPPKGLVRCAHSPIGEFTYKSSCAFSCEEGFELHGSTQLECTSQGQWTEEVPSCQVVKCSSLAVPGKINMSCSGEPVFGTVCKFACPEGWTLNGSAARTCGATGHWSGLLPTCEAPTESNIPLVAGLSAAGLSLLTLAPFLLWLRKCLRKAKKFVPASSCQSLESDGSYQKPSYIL

Nc1nc(=S)c2[nH]cnc2[nH]1
active: [11] 20 µM
inactive: all other assays above

Cc1c(C)c2c(c(C)c1O)CCC(C)(COc1ccc(CC3SC(=O)NC3=O)cc1)O2 (stereo not drawn)
active: [1] 20.9 µM | [2] 15.1 µM | [3] 12.7 µM | [4] 12 µM | CD40, CD40 (gene 958) [5] 28.7 µM | [6] 30.3 µM | [7] 32.1 µM | [8] 26.3 µM | [9] 32.7 µM | [10] 30.8 µM | [11] 32.5 µM | [12] 31.6 µM | [13] 34.8 µM | [14] 31.6 µM | [15] 30.5 µM | CD38, CD38 (gene 952) 24.9 µM | CD40, CD40 (gene 958) [16] 14.9 µM | CD69, CD69 (gene 969) 21.5 µM | [17] 32.6 µM | [18] 31.9 µM

OCC(O)CO
inactive: all assays above

COc1ccc(OC(F)(F)F)cc1CN[C@H]1CCCN[C@H]1c1ccccc1
active: CD40, CD40 (gene 958) [5] 26.6 µM | [7] 9.98 µM | [8] 20 µM | [10] 7.98 µM | [15] 14.6 µM | CD69, CD69 (gene 969) 20 µM
inactive: all other assays above

O=C(N[C@@H](c1ccccc1)[C@@H]1CCCCN1)c1cccc(C(F)(F)F)c1Cl
active: [1] 20 µM | [3] 30.8 µM | [4] 32.5 µM | CD40, CD40 (gene 958) [5] 20 µM | [6] 5.55 µM | [7] 17.9 µM | [8] 23.4 µM | [9] 20 µM | [10] 22.7 µM | [11] 4.91 µM | CD38, CD38 (gene 952) 20 µM | CD40, CD40 (gene 958) [16] 20 µM | CD69, CD69 (gene 969) 20 µM | [17] 23.4 µM | [18] 12.3 µM
inactive: [2] | [12] | [13] | [14]

NC1CCCCC1
inactive: all assays above

CN(C)C(=O)NC1(c2ccccc2)CCN(CCC[C@]2(c3ccc(Cl)c(Cl)c3)CCCN(C(=O)c3ccccc3)C2)CC1
active: [7] 8.1 µM | [15] 6.96 µM
inactive: all other assays above

CCCCCCCC(=O)OC
inactive: all assays above

CC(=O)CC(c1ccccc1)c1c(O)c2ccccc2oc1=O (stereo not drawn)
active: [14] 0.711 µM
inactive: all other assays above

O=Cc1ccccc1C=O
active: [14] 1.53 µM
not listed: [15]
inactive: all other assays above

CCOCCOCCO
inactive: all assays above

CC1=C(C)S(=O)(=O)CCS1(=O)=O
active: CD40, CD40 (gene 958) [5] 4.33 µM | [15] 11.5 µM | [18] 3.97 µM
inactive: all other assays above

O=C(O)CC(O)(CC(=O)O)C(=O)O
inactive: all assays above
